Screening data from PubChem.
IP6K1 inh: Primary qHTS assay for small molecule inhibitors of Inositol hexaphosphate kinase 1 (IP6K1); Inositol hexakisphosphate kinase 1 (Homo sapiens), Q92551; IP6K1 kinase, ADP-Glo luminescence, 2 h; stronger effect = lower value; activity change, % (series mostly up to about 58 µM); actives 0.81% (n = 140,000); AID 1645851, 2021; in the data active = activity change below about -25%; also: % is scaled to controls: 0 for no effect and ±100 for the full control effect
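ADP-Glo luminescence measures ADP made by human IP6K1 during a 2 h RT reaction with ATP/IP6 (mix at 1.3 mM/130 uM); top library doses 57.5 and 19.1 uM final.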
KDM5B inh: Primary screen for KDM5B Histone Demethylases FDH-coupled qHTS | Lysine-specific demethylase 5B (Homo sapiens), Q9UGL1 | KDM5B demethylase, FDH-coupled NADH fluorescence (FDH is formaldehyde dehydrogenase) | Potency, µM (top dose mostly 57.7 µM), most hits filed as inhibitors | actives 2.6% (n = 220,000); also: potency is read from the fitted curve at half-maximal effect; 0% is about no effect; nearly all actives have a fitted effect of over 70% in size
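Measured: NADH fluorescence change, 30 min, RT. System: KDM5BΔAP 200 nM final, H3K4me3 peptide, α-KG, Fe(II), ascorbate, NAD⁺ plus FDH, pH 7.5 HEPES. Compounds: titrated, 10 min pre-incubation with enzyme.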
IP6K1 conf: Confirmatory qHTS assay for small molecule inhibitors of Inositol hexaphosphate kinase 1 (IP6K1); AID 1645852, 2021; shares compounds with IP6K1 inh; actives 13% (n = 1,200); recombinant IP6K1 kinase, ADP-Glo luminescence, 2 h; Potency, µM (doses to about 49 µM), inactives show top-dose activity change, negative = inhibition, most hits filed as inhibitors; also: potency is read from the fitted curve at half-maximal effect; % is scaled to controls: 0 for no effect and ±100 for the full control effect; nearly all actives have a fitted effect of over 65% in size
Numbers without * were called inactive. Hits are enriched below; roughly 2.8% of the tested compounds scored in any of these assays. Unless noted, calls follow the shape of the dose curve; as a rule, active = well fitted inhibition curve with a large enough effect; inconclusive = small, poorly fitted or top-dose-only effect; inactive = no such curve, though single readings can be large or run the other way.

What do the screens show for `Cc1nc(C(=O)N2CCC(c3[nH]ncc3-c3ccccc3C)CC2)cs1`?
IP6K1 inh: -10; KDM5B inh: inactive

How did Oc1[nH]c2ccccc2c1N=Nc1ccccc1 do in these assays?
KDM5B inh: inactive

What do the screens show for `COc1ccc2[nH]c(=O)c(-c3noc(-c4cccs4)n3)cc2c1`?
KDM5B inh: inactive

What do the screens show for `Cc1ccc(-c2ccc3nnc(CNC(=O)c4cc(C)ccc4C)n3n2)cc1`?
IP6K1 inh: -15; KDM5B inh: inconclusive

How did O=C(NCCC1CCN(C(=O)Nc2cc(F)cc(F)c2)CC1)c1ccccc1 do in these assays?
IP6K1 inh: -11; KDM5B inh: inactive

How did CC(C)CC(NC(=O)C1=NNC(=O)CC1)c1nnc2n1CCNCC2 (stereo not drawn) do in these assays?
IP6K1 inh: -40*; KDM5B inh: inactive; IP6K1 conf: -9%

What do the screens show for `CC(c1ccc(-c2cc(N)ncn2)cc1)N1CCCCC1` (stereo not drawn)?
IP6K1 inh: 12; KDM5B inh: inconclusive; IP6K1 conf: -2%

How did CC(C)CC(NC(=O)COc1ccccc1)C(=O)N(C)C (stereo not drawn) do in these assays?
KDM5B inh: inactive

Results for Cc1ccc(-n2[nH]c(C)c(N=Nc3cccc(-c4cccc(C(=O)O)c4)c3O)c2=O)cc1C ?
IP6K1 inh: -91*; IP6K1 conf: inconclusive

Results for CN(C)c1ccc2nc3ccc(=[N+](C)C)cc-3sc2c1 ?
IP6K1 inh: -30*; IP6K1 conf: 15µM*

How did O=Cc1cccc(-c2cc(C(F)(F)F)ccc2Cl)c1 do in these assays?
IP6K1 inh: 5; KDM5B inh: inactive

How did O=C(c1cccnc1)N(Cc1cccs1)C1CC1 do in these assays?
KDM5B inh: inactive

Results for Cc1c(Cn2c(C)nc3c(C(=O)O)cc(N4CCOCC4)cc32)cccc1C(F)(F)F ?
IP6K1 inh: -7; IP6K1 conf: -12%

Results for Cc1ccccc1-c1nc(NCc2cccs2)c2ccccc2n1 ?
IP6K1 conf: -2%

Results for Cc1ccccc1Cn1c(N2CCN(CC(N)=O)CC2)nc2c1c(=O)[nH]c(=O)n2C ?
KDM5B inh: inactive

Results for COc1ccc(C2(C(=O)N3CCN(c4ncccn4)CC3)CCOCC2)cc1 ?
IP6K1 inh: -21; KDM5B inh: inactive

How did CCn1c(CC(=O)Nc2ccccc2C)nnc1SCC(=O)Nc1ccc2ccccc2c1 do in these assays?
KDM5B inh: inactive

Results for COCC(=O)NCCNC(=O)c1ccc(-c2cccc(C(F)(F)F)c2)cc1 ?
IP6K1 inh: 13

What do the screens show for `CCCCc1ccc(-n2nnnc2SCC(=O)Nc2cccc(NC(C)=O)c2)cc1`?
KDM5B inh: inactive

What do the screens show for `COc1ccc(S(=O)(=O)N(CC(=O)NC(C)c2ccccc2)c2ccc(C)cc2)cc1OC` (stereo not drawn)?
IP6K1 inh: -33*; KDM5B inh: inactive; IP6K1 conf: inconclusive

Results for Cc1cnc(Nc2ccc(CN3CCOCC3)cc2)nc1Nc1cccc(S(=O)(=O)NC(C)(C)C)c1 ?
IP6K1 inh: -16; IP6K1 conf: -2%

How did COc1cccc2c1cc1c(=O)n(CC(=O)N3CCN(c4cccc(C)c4C)CC3)nc(C)n12 do in these assays?
IP6K1 inh: -26*; KDM5B inh: inconclusive; IP6K1 conf: 10%

Results for Fc1ccc(-c2ccc3ncc(Nc4ccnc(N5CCOCC5)c4)n3n2)cc1 ?
IP6K1 inh: -12; KDM5B inh: inactive

Results for Cc1noc2c(-c3cccnc3NCc3cccnc3)cc(-c3ccccc3)nc12 ?
IP6K1 inh: -15; KDM5B inh: inconclusive

How did Cc1ccc(C(=O)NCC(F)(F)F)o1 do in these assays?
KDM5B inh: inactive

What do the screens show for `NC(=O)c1cc(-c2ccccc2F)cc2c1OCCN2Cc1cccnc1`?
IP6K1 inh: -25*; KDM5B inh: 35µM*; IP6K1 conf: inconclusive

How did O=C(CSc1oc(-c2ccco2)nc1S(=O)(=O)c1ccc(Cl)cc1)c1ccc(Cl)cc1 do in these assays?
IP6K1 inh: -27*; KDM5B inh: inconclusive; IP6K1 conf: -13%

What do the screens show for `Nc1ccc(O)c([N+](=O)[O-])c1`?
IP6K1 inh: -28*; IP6K1 conf: 32µM*

How did Cn1ncc2c(C(=O)NCCCc3ccccc3)cc(-c3ccc([S+](C)(=O)[O-])cc3)nc21 do in these assays?
IP6K1 inh: 7

What do the screens show for `Cc1ccc2c(C(=O)NCc3ccc(F)cc3Cl)cc(NC(=O)C(C)C)cc2n1`?
IP6K1 inh: 10; KDM5B inh: inconclusive

How did CN1CCN(c2cc(=O)c3ccnc(-c4ccc(Cl)cc4)c3o2)CC1 do in these assays?
IP6K1 inh: -32*; KDM5B inh: 35µM*; IP6K1 conf: inconclusive

Results for O=C(O)c1cccc(Nc2ncnc3ccc(Br)cc23)c1 ?
IP6K1 inh: -26*; KDM5B inh: inconclusive; IP6K1 conf: inconclusive

How did CCN(CC)S(=O)(=O)c1ccc2c(c1)N(CC(=O)N1CCN(c3cccc(C(F)(F)F)c3)CC1)C(=O)CO2 do in these assays?
IP6K1 inh: -25*; KDM5B inh: inactive; IP6K1 conf: -2%

What do the screens show for `Cn1c(SCC(=O)Nc2ccccc2)nnc1-c1ccccc1`?
IP6K1 inh: -34*; KDM5B inh: inactive; IP6K1 conf: -5%

How did O=C1c2cnccc2OC2(CCCC2)CN1Cc1ccccc1 do in these assays?
IP6K1 inh: -10

What do the screens show for `CCN(C(=O)CC1COc2ccc(C(=O)N(C)C)cc2N1C)C1CC1` (stereo not drawn)?
IP6K1 inh: -6; KDM5B inh: inactive

Results for CCCCCCCCNC(=O)c1ccncc1 ?
KDM5B inh: inactive

What do the screens show for `Cc1nnsc1C(=O)Oc1ccc(C#N)cc1`?
IP6K1 inh: -20; KDM5B inh: inconclusive

What do the screens show for `Cc1ccc(-n2c(=O)c3sccc3n(CC(=O)N3CCCCC3C)c2=O)c(C)c1` (stereo not drawn)?
KDM5B inh: inactive

What do the screens show for `O=C(CC1CCCC1)N1[C@@H](c2ccco2)[C@@H](CO)C[C@]12CCCCN(CCO)C2=O`?
IP6K1 inh: 2

How did CCCNC(=O)c1ccc2[nH]c3c(c2c1)CCCC3 do in these assays?
KDM5B inh: inactive

How did O=C(COc1ccc(-n2cnnn2)cc1)N1CCN(S(=O)(=O)c2ccc3ccccc3c2)CC1 do in these assays?
KDM5B inh: inactive

Results for CCc1ccc2nc(-c3cccnc3)cc(C(=O)O)c2c1 ?
KDM5B inh: inactive

What do the screens show for `COc1ccc(C(=O)N2CCN(c3nc4cccnc4o3)CC2)cc1C#N`?
KDM5B inh: inactive

Results for O=C(Nc1ccc2oc(=O)ccc2c1)c1ccc(Cl)c(Cl)c1 ?
KDM5B inh: inactive

How did O=C1Nc2ccc(-c3ccc(Cl)cc3)cc2C(=O)N2CCN(C(=O)c3ccccc3)C[C@H]12 do in these assays?
IP6K1 inh: -1; KDM5B inh: inactive

What do the screens show for `CCN(CC)CC12CC3CC(C)(CC(C)(C3)C1)C2`?
KDM5B inh: inactive

What do the screens show for `CCOCC(=O)N1CCCn2cc(-c3ccccc3)nc21`?
IP6K1 inh: 1; KDM5B inh: inconclusive
